# Data reported in the supplement of paper PMC10338343.
# ± gives the standard deviation.
# Test system: MILI (PIWIL2) piRISC loaded with L1MC piRNA (26 nt)
# Test: pre-steady-state target cleavage rate (min^-1); guide: L1MC piRNA 5'p-UAACUAAAUACUAUGCAAGCUGUAGG; MIWI and MILI are mouse PIWI proteins and EfPiwi is from a freshwater sponge; tags in brackets are library labels; higher = faster piRNA-guided slicing of the target
# Details: auxiliary factor: 500 nM mouse GTSF1
# How it was run: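 Cleave-'n-Seq measured uncleaved targets by sequencing after a transcribed, DNA-blocked target RNA library […] was mixed with 1 nM active affinity-purified piRISC holding one synthetic guide, with or without 500 nM GTSF1 partner protein, at 33 °C in HEPES–potassium acetate buffer for 0–8 or 0–960 min. Counts were normalised to depth and to weakly complementary targets, three trials were pooled, and k3 was capped at 0.0001 min^-1. A burst-and-steady-state fit gave the pre-steady-state cleavage rate.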
# 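Note: 1 nM active piRISC with 0.1 nM target library at 33 °C single turnover.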
row,Sequence,pre-steady-state target cleavage rate
1,UCCUGGAUCAGCUACGAUAGUAUUUAGUUA,0.0475 ± 0.0093
2,UCCUGGUAGUCCUUGCAUAGUAUUUACAAA,0.00835 ± 0.0045
3,UCCUGGAACAGCUUGCAUACUAUUUACUUA,0.0611 ± 0.015
4,UCCUGGAUGUCGAUGCAUAGUAUUUAUUUA,0.0578 ± 0.015
5,UCCUGCUACAGCAACCAUAGUAUUUAGUAA,0.35 ± 0.063
6,UCCUGCUACAGCUUGCUUAGUAUUUACUUA,0.11 ± 0.015
7,UCCUGGUACAGCUUGCAUAGUAUAUAGAAA,0.0845 ± 0.028
8,UCCUGGAUGUCGAAGCAUCGUAUUUAGUUA,0.00755 ± 0.0031
9,UCCUGGUACAGCAAGCAUAGUAUUUUCAAA,0.0777 ± 0.022
10,UCCUGGAUCACGUUGCAUAGUAUUUACAAA,0.0591 ± 0.015
11,UCCUGGAUGUCGAAGCAUAGUAUUUAUUUA,0.0073 ± 0.0034
12,UCCUGGAUGUGCUUGCAAACUAUUUAGUUA,0.00852 ± 0.0038
13,UCCUGGAUGACGUUGCAUAGUAUUUACAAA,0.0104 ± 0.0057
14,UCCUGGAUGAGCUUGCAUUAGUAUUUAGUUA,0.00494 ± 0.0045
15,UCCUGGAUGUCCUUGCAUACUAUUUAGUAA,0.0148 ± 0.0062
16,UCCUGGAUGAGCUACGAUAGUAUUUAGUUA,0.00662 ± 0.0035
17,UCCUGGUACACGAUGCAUAGUAUUUACAAA,0.00826 ± 0.0057
18,UCCUGGAUGUCGAUGGAUAGUAUUUAGUAA,0.00684 ± 0.0036
19,UCCUGGAACAGCUUGCAAACUAUUUAGUUA,0.0282 ± 0.0064
20,UCCUGGAUGAGCUUGCAUAGUAUUAACAAA,0.00849 ± 0.0045

row,Sequence,pre-steady-state target cleavage rate
1,UCCUGCUACAGCUUGCAUAGUAUUUAUUA,0.0696 ± 0.017
2,UCCUGGAUGAGCUUGGAUACUAUUUAGUUA,0.00767 ± 0.0035
3,UCCUGCUACAGCUUGCAUAGUAUAAACAAA,0.0722 ± 0.022
4,UCCUGGAUCAGCUUGCAUAGAAUUUACAAA,0.00722 ± 0.0036
5,UCCUGGAUGUGCUAGCAUAGUAUAUAGUUA,0.115 ± 0.018
6,UCCUGGAUCACCUUGCAUAGAAUUUAGUUA,0.017 ± 0.0097
7,UCCUGGAUGAGCUUGCAUAGUAAAUAGUUA,0.114 ± 0.015
8,UCCUGCUACAUGCUUGCAUAGUAUUUAGUUA,0.0998 ± 0.021
9,UCCUGGAUGUCGAUGCAUAGUAUUUAGUCUA,0.0115 ± 0.0055
10,UCCUGGUACAGCUUGCAUAGUUUUUAGAUA,0.0378 ± 0.017
11,UCCUGGAUGACGAUGCAUAGUAUUUAGAAA,0.139 ± 0.035
12,UCCUCCUACAGCUUGCUAUGUAUUUACAAA,0.00653 ± 0.0036
13,UCCUGGAUGUCGUUCAUAGUAUUUAGUUA,0.013 ± 0.0035
14,UCCUGGUACAGCUUGCAUAGUUAUUAGUAA,0.01 ± 0.0044
15,UCCUGGUACAGCUUGCAUACUAUUUAGUAA,0.0573 ± 0.023
16,UCCUGGAUCAGCUUGCAUAGAUAUUAGUUA,0.00566 ± 0.0036
17,UCCUGGAUGUCGAUGUCAUAGUAUUUAGUUA,0.0067 ± 0.0037
18,UCCUGGAUCAGCUUGCAUAUAUUUAGUUA,0.0263 ± 0.0067
19,UCCUGGAUCAGCUUGCAUGUAUUUAGUUA,0.041 ± 0.0073
